Laboratory results taken from PubChem BioAssay (NCI).
Values joined by “and” are separate entries in the source; they are usually repeats but may differ in a detail not shown here. Identical values can stand only once. This is part of a sample that, as a whole, favours compounds with a hit. Of some 79,000 tested, about 15% had one in any assay. Values without a mark were called inactive. Active and inactive are the calls of the source. Rule as the data show it: active = growth inhibition above about 70%; inactive = the rest.

Assays:
[1] = NCI Yeast Anticancer Drug Screen. Data for the rad50 strain (AID 155);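 also: 0% = growth of vehicle-only cultures of the same strain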; conditions: S. cerevisiae rad50 strain growth inhibition, hits give high values; at 50.0 µM unless noted
Outline: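 Compounds were tested on a yeast strain with an engineered DNA damage repair alteration; the reported value is growth inhibition normalised to vehicle treatment.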

[2] = NCI Yeast Anticancer Drug Screen. Data for the mec2-1 strain (AID 157); conditions: S. cerevisiae mec2-1 strain, hits give high values; at 50.0 µM unless noted
Outline: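 Yeast mec2-1 mutant treated with compound. Readout: growth inhibition vs vehicle controls.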

[3] = NCI Yeast Anticancer Drug Screen. Data for the sgs1 mgt1 strain (AID 161);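 also: 0% = growth of cultures given vehicle only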; conditions: S. cerevisiae sgs1 mgt1 strain, hits give high values; at 50.0 µM unless noted
Outline: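 Read-out: growth inhibition vs vehicle controls. Cells: mutant yeast strain deficient in DNA damage repair.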

[4] = NCI Yeast Anticancer Drug Screen. Data for the cln2 rad14 strain (AID 165);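 also: 0% = growth equal to vehicle treated cultures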; conditions: S. cerevisiae cln2 rad14 strain, hits give high values; at 50.0 µM unless noted
Outline: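 cln2 rad14 yeast strain; compound exposure; growth inhibition read vs vehicle controls.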

[5] = NCI Yeast Anticancer Drug Screen. Data for the bub3 strain (AID 167); conditions: S. cerevisiae bub3 mutant strain, hits give high values; at 50.0 µM unless noted
Outline: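 Growth of a checkpoint-deficient yeast mutant is measured after compound exposure. Values represent inhibition relative to vehicle.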

[6] = NCI Yeast Anticancer Drug Screen. Data for the mlh1 rad18 strain (AID 175); conditions: S. cerevisiae mlh1 rad18 strain growth inhibition, hits give high values; at 50.0 µM unless noted
Outline: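 Yeast w/ defined DNA-repair lesions; compound exposure; growth vs vehicle controls → % inhibition.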

Row | SMILES | growth inhibition [1] | growth inhibition [2] | growth inhibition [3] | growth inhibition [4] | growth inhibition [5] | growth inhibition [6]
1 | O=c1n(-c2ccccc2)c(=O)n2n1C1C3C4C5C3C2C5(F)C41 (stereo not given) | -7.3% | 8.45% | 5.95% | 13.7% | 6.75% | 12.3%
2 | CC(C)(C)NC(=O)C(Br)c1ccccc1 (stereo not given) | 0.05% | 23.1% | 33.8% | -2.25% | 54.1% | 16%
3 | C[n+]1c(SCC(=O)O)sc2ccccc21 | -28.8% and 1.2% | -46.3% and 10.1% | 3.7% and 19.6% | 14.9% and 6.5% | -26.6% and 34.2% | 5.7% and 22.9%
4 | C=CC[Si](CC=C)(OCC)OCC | 9.65% | -21.9% | 7.05% | 20.7% | -6.9% | 23.2%
5 | O=C1c2c(O)ccc(O)c2C(=O)c2c(NCCNCCO)ccc(NCCNCCO)c21 | 61.9% and 31.9% | 21.6% and -16.4% | 54.2% and -52% | -41.9% and -21.4% | 9.5% and -63.3% | 41% and -16.6%
6 | CCOC(=O)C1=C(C)O/C(=C/c2cccc(Cl)c2)C1=O | 42% | 35.2% | 31.1% | 45.9% | 47% | 56.1%
7 | CCCCCCCS(=O)c1nc2ccccc2s1 (stereo not given) | 37.2% | 15.2% | 60.9% | 20.2% | 42.8% | 27.6%
8 | CCO/C([O-])=N\[n+]1c(C)nc2cc3c(cc2c1C)OCO3 | 5.75% | 5.65% | 1.2% | 7.8% | 9% | 8.9%
9 | Cc1cc(C)nc(/N=C(/N)Nc2ccc(S(=O)(=O)NC(=O)Nc3ccccc3)cc2)n1 | 21.5% | 2.55% | 5.8% | 1.8% | 0% | -4.2%
10 | Cc1ccnc(NCCCNc2nccc(C)n2)n1 | 22.6% | -1.4% | 14.1% | 36.8% | 5.2% | 22.3%
11 | N#Cc1c(-c2ccccc2)[nH]c2ccccc2c1=O | 54.7% | 55.4% | 2.05% | 11.3% | -3.65% | -17.5%
12 | O=c1oc2c3ccc4ccccc4c3n(CCN3CCOCC3)c2c2ccccc12 | 19.1% | -3.6% | -29.6% | 2.35% | -19.9% | -3.9%
13 | N#CSC(C(=O)c1ccccc1)c1ccccc1 (stereo not given) | 94.2% (active) | 60.6% | 91.2% (active) | 89% (active) | 95.2% (active) | 91.3% (active)
14 | CCOC(=O)c1sc(SC)nc1NC(=O)c1ccccc1 | -18.4% | -9% | -5.45% | 3.2% | -3.4% | -33.2%
15 | CCCCCCCCCCCCCCCCCCCCCCCCC(=O)O | -18.6% | -22.6% | -11.4% | 4.15% | -33.5% | -25.5%
16 | O=C(N=C(Oc1ccccc1)Oc1ccccc1)N=C(Oc1ccccc1)Oc1ccccc1 | 19.9% | 9.15% | 8.4% | 20.3% | 9.15% | 36%
17 | CC(=O)c1ccccc1NC=O | -7.55% | -10.2% | -12.1% | -40.9% | -15.3% | 4.15%
18 | CC1=C2CC(C)(C)CC(=O)C2(C)CCC1=O (stereo not given) | 4.2% | -6.55% | 11.9% | 25.6% | -2.85% | 27.8%
19 | CCCCCCCCCC=O | -2.05% | 8% | -11.5% | 10.6% | 23.7% | 6.8%
20 | Cc1nn(C)c(N)c1C#N | -15.9% and 8% | -11.7% and 5.95% | -24.6% and 3.6% | 0.3% and 26.9% | -8.45% and -6.5% | -18.2% and -7.45%
